The text below walks through data of PubChem BioAssay.

The source made the active and inactive calls. Unless noted, the rule behind the calls is not given here.

A short description of assay [1]: compound effects on lung adenocarcinoma cell viability – A549, calcein-AM fluorescence, 48 h, basal, profiling panel (AID 1162). Note: test concentration not given here. The following applies: higher = more signal.
Assay [2] in a line: compound effects on differentiated 3T3-L1 adipocyte viability – cell-based, 3T3-L1 adipocytes, calcein-AM fluorescence, 48 h, basal, profiling panel (AID 1163). Note: test concentration not given here. As to conditions: 3T3-L1 adipocytes viability, higher = more signal.
Assay [3] in a line: compound effects on hepatocellular carcinoma cell viability – HepG2, calcein-AM fluorescence, 48 h, basal, profiling panel (AID 1164). Note: test concentration not given here. As to conditions: higher = more signal.
Assay [4] in a line: compound effects on multiple myeloma cell viability – MM1S, calcein-AM fluorescence, 48 h, basal, profiling panel (AID 1165). Note: test concentration not given here. As to conditions: higher = more signal.
A short description of assay [5]: calcein-AM signal in unstimulated myeloma cells – cell-based, calcein-AM fluorescence, 48 h, PK04 Diversity Set, profiling panel (AID 1166).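 Note: cells grown under basal conditions without added stimulus; test concentration not given here.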 The following applies: RPMI8226 myeloma viability, higher = more signal.
A short description of assay [6]: JC-1 mitochondrial signal, unstimulated HepG2 cells – cell-based, JC-1 fluorescence, 24 h, 100 nL compound, profiling panel (AID 1167). Note: test concentration not given here. The following applies: HepG2 mitochondrial potential, higher = more signal.
Assay [7] can be described thus: JC-1 mitochondrial signal, unstimulated adipocytes – cell-based, JC-1 fluorescence, 3T3-L1 adipocytes, 24 h, 100 nL compound, profiling panel (AID 1168). Note: test concentration not given here. As to conditions: JC-1 mitochondrial fluorescence, higher = more signal, called active from +8 up or from −8 down.
Assay [8] is described as follows: JC-1 mitochondrial signal, unstimulated myeloma cells – cell-based, JC-1 fluorescence, RPMI8226, 24 h, 100 nL compound, profiling panel (AID 1169). Note: test concentration not given here. As to conditions: JC-1 mitochondrial potential fluorescence, higher = more signal.
Assay [9] in a line: JC-1 mitochondrial signal, unstimulated MM1S myeloma – cell-based, JC-1 fluorescence, 24 h, 100 nL compound, profiling panel (AID 1170). Note: test concentration not given here. As to conditions: MM1S mitochondrial potential, higher = more signal.
The nature of assay [10]: resazurin metabolic signal in A549 cells – cell-based, resazurin fluorescence, 24 h, PK04 Diversity Set, profiling panel (AID 1171). Note: test concentration not given here. As to conditions: A549 viability, higher = more signal, called active from +8 up or from −8 down. (In general: Alamar Blue is a resazurin reagent that responds to reducing activity.)
Assay [11] in a line: resazurin metabolic signal in HepG2 cells – cell-based, resazurin fluorescence, 24 h, PK04 Diversity Set, profiling panel (AID 1172). Note: test concentration not given here. As to conditions: HepG2 viability, higher = more signal.
Assay [12] is described as follows: budding yeast growth changes without added modifier – OD600, strain BY4716, 24 h, basal condition, primary screen (AID 1173). As to conditions: S. cerevisiae BY4716 growth, OD600, 24 h; higher = more signal, called active from +8 up or from −8 down.
The nature of assay [13]: viability profiling in MM1S myeloma cells – cell-based, resazurin fluorescence, basal, 24 h, PK04 Diversity Set, profiling panel (AID 1174). Note: test concentration not given here. As to conditions: higher = more signal, called active from +8 up or from −8 down.
The target in assay [14] is Dihydroorotate dehydrogenase (quinone), mitochondrial (Plasmodium falciparum (isolate 3D7)) (UniProt Q08210). Description: inhibition of P. falciparum DHODH – biochemical, C-terminal His tag, absorbance 600 nm, primary screen (AID 1175).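 Note: recombinant parasite enzyme with a five histidine tag at its C terminus; test concentration not given here.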 The following applies: PfDHODH enzyme, DCIP absorbance 600 nm; higher = more signal, called active from +8 up or from −8 down.
A short description of assay [15]: inhibition of PAO1 biofilm formation – strain PAO1, LB-PBS medium, absorbance 600 nm, primary screen (AID 1176). Note: test concentration not given here. The following applies: P. aeruginosa PAO1 growth/biofilm, A600, 12 h; higher = more signal.
Assay [16] can be described thus: growth modulation of vineyard yeast isolate – strain RM11-1a, OD600, basal, 24 h, primary screen (AID 1177).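 Note: cultures grown under basal conditions with no added stressor; test concentration not given here.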 As to conditions: S. cerevisiae RM11-1a growth, OD600, 24 h; higher = more signal, called active from +8 up or from −8 down.
A short description of assay [17]: growth of efflux-deficient E. coli DRC39 – strain DRC39, OD650, 24 h, E. coli filamentation inducers, primary screen (AID 1178).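 Note: growth measured as culture turbidity by optical density at 650 nm; test concentration not given here.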 As to conditions: E. coli DRC39 acrAB, higher = more signal, called active from +8 up or from −8 down.
Assay [18] in a line: growth of efflux-deficient E. coli DRC39 – strain DRC39, OD650, 48 h, E. coli filamentation inducers, primary screen (AID 1179).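 Note: screen aims at cell division blockers that make cells filament.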 As to conditions: E. coli DRC39 delta-acrAB growth, higher = more signal, called active from +8 up or from −8 down.
Assay [19] is described as follows: viability profiling in RPMI8226 myeloma cells – cell-based, resazurin fluorescence, basal, 24 h, PK04 Diversity Set, profiling panel (AID 1180).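 Note: RPMI8826 multiple myeloma cell line at 5000 cells per well; test concentration not given here.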 As to conditions: higher = more signal.
The target of assay [20] is E3 ubiquitin-protein ligase XIAP (Homo sapiens) (UniProt P98170). Kind of assay: small molecules binding XIAP protein – biophysical, small-molecule microarray, fluorescence 635 nm, primary screen (AID 1181).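 Note: score merges 667 nm emission and signal to noise over triplicate slides.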 As to conditions: higher = more signal.
E3 ubiquitin-protein ligase XIAP (Homo sapiens), sequence (P98170 whole entry, looked up): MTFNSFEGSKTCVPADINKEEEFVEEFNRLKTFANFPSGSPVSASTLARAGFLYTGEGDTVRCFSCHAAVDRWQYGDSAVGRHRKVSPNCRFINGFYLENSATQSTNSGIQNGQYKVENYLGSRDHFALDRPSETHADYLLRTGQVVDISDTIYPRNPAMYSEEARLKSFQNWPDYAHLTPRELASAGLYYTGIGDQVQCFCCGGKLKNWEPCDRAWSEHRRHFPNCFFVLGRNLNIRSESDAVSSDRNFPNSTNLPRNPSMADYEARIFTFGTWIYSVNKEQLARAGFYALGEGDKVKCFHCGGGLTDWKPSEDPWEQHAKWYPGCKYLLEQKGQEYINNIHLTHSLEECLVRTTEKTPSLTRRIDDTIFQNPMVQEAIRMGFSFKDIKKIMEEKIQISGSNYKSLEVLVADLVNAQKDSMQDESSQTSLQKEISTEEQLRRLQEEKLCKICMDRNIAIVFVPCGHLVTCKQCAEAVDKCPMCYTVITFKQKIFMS

Dihydroorotate dehydrogenase (quinone), mitochondrial (Plasmodium falciparum (isolate 3D7)), sequence (Q08210 whole entry, looked up): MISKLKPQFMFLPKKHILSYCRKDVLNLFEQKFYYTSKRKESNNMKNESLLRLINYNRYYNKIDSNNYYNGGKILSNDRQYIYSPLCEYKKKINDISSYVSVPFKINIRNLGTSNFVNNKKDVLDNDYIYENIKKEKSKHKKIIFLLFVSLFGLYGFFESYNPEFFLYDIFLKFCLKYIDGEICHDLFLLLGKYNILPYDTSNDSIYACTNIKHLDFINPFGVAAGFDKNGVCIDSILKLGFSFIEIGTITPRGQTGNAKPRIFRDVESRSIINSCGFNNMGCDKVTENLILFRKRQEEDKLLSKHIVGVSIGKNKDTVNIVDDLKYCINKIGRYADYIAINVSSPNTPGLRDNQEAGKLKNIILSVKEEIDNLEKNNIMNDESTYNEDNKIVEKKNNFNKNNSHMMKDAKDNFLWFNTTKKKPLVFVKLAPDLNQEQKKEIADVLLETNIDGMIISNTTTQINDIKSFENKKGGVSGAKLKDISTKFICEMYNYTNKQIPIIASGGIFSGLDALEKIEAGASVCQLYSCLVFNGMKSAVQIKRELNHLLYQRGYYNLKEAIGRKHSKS

In the case of `COCCOC(=O)N1C(=O)[C@@]2(c3cc(C#CC4=CCCCC4)ccc31)[C@H](C(=O)NC[C@H](O)c1ccccc1)[C@H]1C(=O)O[C@H](c3ccccc3)[C@H](c3ccccc3)N1[C@@H]2c1ccccc1OCCO`, the z-score in [1] is -1.03; in assay [2], -0.383; in [3], -3.29; in assay [4] it was -3.21; in [5], -4.04; in [6], -1.46. Further, the z-score in assay [7] was 2.6 (inactive); in assay [8], -0.804; in [9], -1.67; in assay [10] it was -1.43 (inactive); in assay [11], -1.57; in [12] it was 1.76 (inactive). In addition, the z-score was -4.83 (inactive) in [13]; 3.52 (inactive) in assay [15]; 2.69 (inactive) in [16]; -0.504 (inactive) in [17]; -0.542 (inactive) in [18]; -4.64 in assay [19]. Besides, the composite z-score is 0.271 (inactive) in assay [14] and 0.175 in assay [20].
In the case of `CCCC[C@@H]1C[C@H]1[C@@H](NC(=O)c1ccccc1)c1ccccc1C(F)(F)F`, the z-score in assay [1] is -0.407; in assay [2], 0.128; in [3] it was -0.0379; in assay [4], -1.69; in [5], -0.947; in assay [6] it was -1.06. Further, the z-score is -0.895 (inactive) in assay [7]; -0.472 in assay [8]; -0.573 in assay [9]; 2.38 (inactive) in assay [10]; 0.826 in assay [11]; 0.66 (inactive) in assay [12]. Moreover, the z-score is -0.159 (inactive) in assay [13]; 0.951 (inactive) in assay [15]; -0.114 (inactive) in assay [16]; -0.372 (inactive) in [17]; -0.464 (inactive) in assay [18]; 0.0311 in assay [19]. Further, the results for the composite z-score in assay [14] and in assay [20] were -0.454 (inactive) and -0.261, respectively.
Take `O=C1O[C@H](c2ccccc2)[C@H](c2ccccc2)N2[C@H]1[C@@H](C(=O)Nc1nc3ccccc3s1)[C@]1(C(=O)Nc3ccc(C#CC4(O)CCCCCC4)cc31)[C@H]2c1ccc(O)cc1`: the z-score in [1] is -0.0457; in assay [2] it was 0.6; in assay [3], -0.0827; in assay [4] it was -2.98; in [5] it was -4.08; in [6], -3.62. For the same molecule, the z-score in assay [7] is -2.4 (inactive); in assay [8], -1.14; in assay [9], -0.676; in assay [10], -0.318 (inactive); in [11], -0.629; in [12] it was -0.945 (inactive). The z-score in assay [13] is -1.55 (inactive); in assay [15], 1.44 (inactive); in assay [16], -0.124 (inactive); in [17] it was -0.492 (inactive); in assay [18], -0.716 (inactive); in assay [19] it was -1.36. In addition, the composite z-score in [14] is 0.0022 (inactive); in assay [20], -0.0426.
In the case of `COc1cc2c(cc1OC)CN(C(=O)[C@H]1[C@@H]3C(=O)O[C@@H](c4ccccc4)[C@@H](c4ccccc4)N3[C@@H](c3ccc(O)cc3)[C@]13C(=O)Nc1ccc(C#CC4(O)CCCCCC4)cc13)CC2`, the z-score in assay [1] was 0.273; in [2], -0.0218; in [3], -0.155; in [4], -0.369; in [5] it was -0.66; in assay [6] it was -1.37. Also, the z-score in assay [7] is -0.263 (inactive); in assay [8], -0.34; in assay [9] it was 0.432; in assay [10] it was 1.24 (inactive); in assay [11] it was 0.496; in assay [12], 0.076 (inactive). Moreover, the z-score was -0.4 (inactive) in assay [13]; 0.89 (inactive) in assay [15]; 0.087 (inactive) in [16]; -0.463 (inactive) in [17]; -0.794 (inactive) in [18]; 1.15 in assay [19]. For the same molecule, the composite z-score in [14] was -0.543 (inactive); in assay [20], 0.364.
In the case of `COCCOC(=O)N1C(=O)[C@@]2(c3cc(C#CCNC(N)=O)ccc31)[C@H](C(=O)N1CCCCCCC1)[C@H]1C(=O)O[C@H](c3ccccc3)[C@H](c3ccccc3)N1[C@@H]2c1ccccc1OCCO`, the z-score in [1] was 1.01; in assay [2], -0.177; in assay [3] it was 1.04; in [4] it was 1.38; in assay [5] it was 0.767; in [6], -1.3. Besides, the z-score in assay [7] was 0.315 (inactive); in assay [8], -0.587; in assay [9], -1.57; in assay [10], -0.307 (inactive); in assay [11], 0.0533; in assay [12], 1.41 (inactive). Further, the z-score in assay [13] is 0.188 (inactive); in assay [15] it was 2.08 (inactive); in [16], 2.43 (inactive); in assay [17], 0.532 (inactive); in assay [18], 0.614 (inactive); in assay [19] it was 0.368. Further, the results for the composite z-score in assay [14] and in [20] were 0.641 (inactive) and 0.291, respectively.
Regarding `COC(=O)c1c(CC[C@@H](CO)NC(=O)N[C@H](Cn2cc(-c3cncn3C)nn2)C(C)C)oc(C(C)=O)c1C(=O)OC`, the z-score is 0.128 in assay [1]; 1.93 in assay [2]; -0.102 in assay [3]; 0.191 in assay [4]; -0.344 in assay [5]; 0.57 in [6]. In addition, the z-score in assay [7] was 1.43 (inactive); in [8], -0.444; in assay [9], -0.289; in assay [10], -0.169 (inactive); in [11], -0.623; in assay [12] it was -0.476 (inactive). For the same molecule, the z-score is 0.254 (inactive) in assay [13]; -1.06 (inactive) in assay [16]; 2.37 (inactive) in assay [17]; 1.47 (inactive) in assay [18]; -0.0832 in [19]. The composite z-score in [14] was -4.63 (inactive); in [20], -0.0884.
As for `CO[C@@H]1COC(=O)[C@@H]2CCCN2C(=O)CC=C[C@@H](C)[C@H](OC)COC(=O)[C@@H]2CCCN2C(=O)CC=C[C@H]1C`, the z-score in assay [1] was 0.798; in assay [2] it was 0.185; in [3], 1.21; in [4], 0.283; in assay [5], 0.142; in [6], -0.123. The z-score in [7] is 1.15 (inactive); in [8], -0.695; in assay [9], 2.22; in assay [10] it was 1.82 (inactive); in [11], 0.929; in assay [12], -1.45 (inactive). Besides, the z-score in assay [13] was 1.31 (inactive); in assay [16], -0.553 (inactive); in assay [17], 1.65 (inactive); in assay [18] it was 0.987 (inactive); in [19], 0.0475. For the same molecule, the values for the composite z-score in [14] and in assay [20] were 0.319 (inactive) and -0.02, respectively.
For the molecule `C=CC[C@]1(C(=O)O)N=C(c2ccc(OCCCO)cc2)O[C@H]1c1ccccc1`, the z-score is 0.0248 in [1]; 1.88 in assay [2]; 0.0696 in [3]; -0.394 in assay [4]; -0.512 in [5]; 0.801 in [6]. In addition, the z-score was 0.0186 (inactive) in assay [7]; -0.755 in [8]; 1.29 in assay [9]; 0.692 (inactive) in assay [10]; 0.734 in assay [11]; -2.31 (inactive) in [12]. Further, the z-score in [13] was 1.63 (inactive); in assay [16] it was 0.344 (inactive); in [17], 2.94 (inactive); in assay [18], 1.25 (inactive); in assay [19], 1.77. The composite z-score in assay [14] is 1.51 (inactive); in assay [20], 0.109.
In the case of `CO[C@@H]1COC(=O)CC=C[C@H](C)COC(=O)[C@H](Cc2ccccc2)NC(=O)CC=C[C@H]1C`, the z-score in assay [1] was 0.392; in [2], 0.509; in [3], 0.674; in assay [4], 0.305; in [5] it was 0.333; in [6], 0.883. Besides, the z-score in assay [7] is 0.258 (inactive); in [8] it was -0.146; in [9] it was -0.597; in assay [10] it was -0.145 (inactive); in [11], 0.0057; in [12], -1.95 (inactive). Further, the z-score is 0.266 (inactive) in assay [13]; -1.02 (inactive) in assay [16]; 0.131 (inactive) in assay [17]; -0.0502 (inactive) in [18]; -0.094 in [19]. Further, the composite z-score in assay [14] was 0.519 (inactive); in assay [20], 0.0896.
